TDP1 cell noCPT: qHTS for Inhibitors of human tyrosyl-DNA phosphodiesterase 1 (TDP1): qHTS in cells in absence of CPT | Potency, µM (top dose mostly 46.2 µM), usual class: inhibitors | DT40 Tdp1-/- hTDP1 cells, no CPT, ATP luminescence, 48 h | 420,000 compounds, 15% hits; note: nearly all actives have a fitted effect of over 55% in size
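DT40 Tdp1-/-;hTDP1 cells, no CPT (DMSO vehicle only), 400 cells/well; compounds pin-transferred; ≥48 hr, 37 °C; CellTiter-Glo 30 min RT dark, luminescence read.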
IL-1B inflam inh: inhibitors of inflammasome signaling (IL-1 beta secretion). THP-1 LPS/ATP IL-1B secretion, AlphaLISA, 16 h; hits give low values. activity change, % at 57.5 µM. 360,000 compounds, 4.7% hits; in the data active = activity change below about -50%; inconclusive = mostly about -30% to -49%
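THP-1 cells pretreated 1 hr with compounds (up to 57.5 uM final), then stimulated with LPS (250 ng/mL final) plus ATP (1.25 mM final); secreted IL-1B measured by AlphaLISA after 16 hr, decreased signal indicating inhibition.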
TGFb inhibitor: inhibitors of TGF-b signaling; HepG2 CAGA-GFP TGF-b/SMAD3 reporter, GFP fluorescence, 18 h; TGF-beta stimulated, 500 pg/mL final; Potency, µM (series often up to 46.1 µM), actives largely listed as inhibitors; 410,000 compounds, 1.2% hits; note: nearly all actives have a fitted effect of over 65% in size
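Inhibition of TGF-beta-driven CAGA-GFP reporter expression in HEPG2 cells is measured by cellular GFP fluorescence after 18 h stimulation with 500 pg/mL recombinant TGF-beta in 1% FBS medium at 37 degrees C.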
HepG2 viability: HepG2 cytotoxicity, counter-screen for TGF-b inhibitors; HepG2 CAGA-GFP viability, ATP luminescence, 18 h; AID 588856; Potency, µM (highest dose often 46.1 µM), hits mostly cytotoxic; 410,000 compounds, 0.76% hits
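CellTiter-Glo luminescence gave cytotoxicity after 18 hours at 37 degrees C. The cells were HepG2 CAGA-GFP in 1% FBS DMEM, stimulated with 500 pg/mL TGF-beta after compound addition. %Activity was normalised to no-cell wells (complete cell-killing) and DMSO (no toxicity), and curves were fitted and classified.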
TDP1 cell CPT: DT40-hTDP1 cell growth loss with CPT. chicken DT40 Tdp1-/-;hTDP1 cells + 20 nM CPT, ATP luminescence, 48 h. Potency, µM (top dose mostly 46.2 µM), hits mostly inhibitors. 420,000 compounds, 12% hits. AID 686979; note: nearly all actives have a fitted effect of over 55% in size
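Chicken DT40 Tdp1-/- cells stably complemented with human TDP1 were seeded at 400 cells/well in medium containing 20 nM camptothecin, exposed to pin-transferred compounds, and grown at 37 °C for at least 48 hr. Viability was read as ATP luminescence.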
S-ASM inh: blocks human secretory acid sphingomyelinase; P17405; placental ASM, HMU-PC fluorogenic substrate, 60 min; 340,000 compounds, 0.006% hits; Potency, µM (highest dose often 57.5 µM), hits mostly inhibitors
Target sequence (P17405 47-631 limits assumed): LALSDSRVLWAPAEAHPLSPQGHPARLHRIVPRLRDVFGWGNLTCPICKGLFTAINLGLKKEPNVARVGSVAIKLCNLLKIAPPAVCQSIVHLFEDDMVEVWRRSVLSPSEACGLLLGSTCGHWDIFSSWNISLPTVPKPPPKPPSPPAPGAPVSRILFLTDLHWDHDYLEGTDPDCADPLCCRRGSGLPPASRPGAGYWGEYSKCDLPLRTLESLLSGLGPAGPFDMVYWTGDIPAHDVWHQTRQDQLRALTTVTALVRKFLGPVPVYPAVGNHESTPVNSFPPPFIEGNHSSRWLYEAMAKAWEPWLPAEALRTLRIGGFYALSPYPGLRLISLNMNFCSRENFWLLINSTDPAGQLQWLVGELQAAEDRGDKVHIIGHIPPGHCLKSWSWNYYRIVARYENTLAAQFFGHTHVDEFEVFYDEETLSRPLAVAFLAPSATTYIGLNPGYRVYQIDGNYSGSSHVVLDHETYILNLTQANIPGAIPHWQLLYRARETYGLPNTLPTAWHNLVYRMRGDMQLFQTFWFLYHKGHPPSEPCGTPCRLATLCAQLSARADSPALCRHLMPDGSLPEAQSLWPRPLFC
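Fluorogenic HMU-PC substrate (9 uM final) is turned over by placental ASM in 60 min at 37 C after a 10 min compound preincubation. Reaction ended by alkaline stop (pH 10), with fluorescence read at 386/447 nm.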
Hits are given with their value; - = inactive; ? = inconclusive; . = no result given; [ ] = another dose, or the depositor's remark. Compounds with a hit are over-represented: about 19% of the library has one in this group of screens. Unless noted, calls come from the whole dose curve; as a rule, active = well fitted curve in the direction sought with a large enough effect; inconclusive = small, poorly fitted or top-dose-only effect, or another doubt; inactive = no such curve, though single readings can be large; an effect the other way counts as inactive or inconclusive.

SMILES	TDP1 cell noCPT	IL-1B inflam inh	TGFb inhibitor	HepG2 viability	TDP1 cell CPT	S-ASM inh
COc1cc(NC(=O)c2cc3c(C)nc4ccccc4c3o2)cc(OC)c1OC	11.6µM	-	-	-	8.2µM	-
Cc1ccc(-n2ncc3c(N4CCN(c5ccccc5)CC4)ncnc32)cc1C	13µM	.	-	-	?	.
Cc1ccc(P(=O)(c2ccc(C)cc2)[C@@H](NC(c2ccccc2)c2ccccc2)c2ccccc2)cc1	13µM	-	.	.	18.4µM	.
COc1ccc(OC)c(CCNC(=O)c2cc3c(=O)n(C)c4ccccc4c3n2C)c1	23µM	.	?	-	?	.
O=c1cc(-c2ccncc2)oc2ccccc12	?	-77	-	-	-	-
CC(Sc1nc(N2CCCCC2)c2c(c1C#N)CCCC2)C(=O)O (stereo unspecified)	-	-	-	-	-	-
CCOC(=O)c1c(C)[nH]c(C)c1S(=O)(=O)N1CCN(c2ccccc2OC)CC1	-	.	-	-	-	.
COc1ccc(CC(=O)Nc2cc(S(=O)(=O)N3CCCCC3)ccc2C)cc1OC	18.4µM	-	?	-	?	-
CC(C)(C)c1ccc(C(=O)NC(=O)COC(=O)CCS(=O)(=O)c2ccccc2)cc1	-	-	-	-	-	-
Cc1ccc(C)c(S(=O)(=O)c2cnc(SCC(=O)Nc3ccc(F)cc3F)[nH]c2=O)c1	.	.	-	-	.	.
OC(COc1ccc(OCC(O)CN2CCCCCC2)cc1)CN1CCCCCC1 (stereo unspecified)	?	?	-	-	-	-
CCOc1ccc(S(=O)(=O)N2CCCC(C(=O)NCc3ccncc3)C2)cc1C (stereo unspecified)	?	-	?	-	?	-
COC(=O)c1cc(=O)n(Cc2ccc3c(c2)OCO3)c(=Nc2ccc(F)cc2)s1	?	-	-	-	?	-
COc1ccc(-c2c[n+]3c(n2-c2ccccc2)SCC3)cc1	4.6µM	-	?	-	8.2µM	-
FC(F)(F)c1cccc(-c2cc3nc(NC4CCCCC4)ccn3n2)c1	?	-	16µM	-	21µM	.
COc1ccccc1CNc1cc(C)nc2nc(-c3ccc(C)cc3)nn12	.	.	-	-	.	.
CCOc1nc2ccccc2nc1NS(=O)(=O)c1ccc(Cl)cc1	-	-	-	-	-	-
Cc1ccccc1OCC(=O)Nc1ccc(N2CCOCC2)cc1N1CCOCC1	?	-	-	-	?	-
Cc1c(N2C(=O)/C(=C/C3CC=CCC3)SC2=S)c(=O)n(-c2ccccc2)n1C (stereo unspecified)	?	-59	?	-	18µM	-
Cc1ccc(O)c(/C=N/NC(=O)Cc2ccc(Cl)cc2)c1	?	-	?	-	?	-
Cc1ccc(NC(=O)CN2C(=O)COc3ccc(S(=O)(=O)Nc4ccccc4)cc32)c(C)c1	?	.	?	-	?	.
CCn1ccc2cc(S(=O)(=O)N3CCCN(C(=O)Nc4ccccc4C(F)(F)F)CC3)ccc21	.	.	-	-	.	.
Oc1ccc(C2=NNC(=NCc3ccc4c(c3)OCO4)SC2)c(O)c1	4.6µM	-	-	-	3.7µM	-
Cc1ccc(/C=C2\SC(=S)N(c3c(C)n(C)n(-c4ccccc4)c3=O)C2=O)cc1	-	-80	-	-	?	-
CCc1ccccc1OCC(=O)OCC(=O)Nc1cc(C)on1	-	-	-	3.2µM	-	-
O=C1C2C3C=CC(CC3)C2C(=O)N1c1cccc(Br)c1 (stereo unspecified)	-	-	-	-	-	-
CCN(CC(=O)Nc1ccc(C)c(F)c1)CC(=O)NC(C)C	-	-	-	-	-	-
O=C1NC[C@@H](CCCCN2C[C@H](Cc3ccccc3)N(CC3CCCCC3)C(=O)C2=O)N(Cc2ccccc2)C1=O	-	-	.	.	-	.
O=C(CSc1nc(C2CC2)nc2ccccc12)N1CCCCC1	?	-95	-	-	?	-
Cc1onc(-c2ccccc2Cl)c1C(=O)O/N=C(\N)c1ccccc1	?	-75	-	-	?	-
